This note sets out measurements from PMC6602471.

Whole data set: some 1,300 sequences, median “log fluorescence intensity” near 8.9, cut for the highest 2% near 13. Only a selection was taken, and the highest values are over-represented in it overall.

For the assay, the target named is T1, ELK1 (Homo sapiens, UniProt P19419 1-428).
T1 sequence: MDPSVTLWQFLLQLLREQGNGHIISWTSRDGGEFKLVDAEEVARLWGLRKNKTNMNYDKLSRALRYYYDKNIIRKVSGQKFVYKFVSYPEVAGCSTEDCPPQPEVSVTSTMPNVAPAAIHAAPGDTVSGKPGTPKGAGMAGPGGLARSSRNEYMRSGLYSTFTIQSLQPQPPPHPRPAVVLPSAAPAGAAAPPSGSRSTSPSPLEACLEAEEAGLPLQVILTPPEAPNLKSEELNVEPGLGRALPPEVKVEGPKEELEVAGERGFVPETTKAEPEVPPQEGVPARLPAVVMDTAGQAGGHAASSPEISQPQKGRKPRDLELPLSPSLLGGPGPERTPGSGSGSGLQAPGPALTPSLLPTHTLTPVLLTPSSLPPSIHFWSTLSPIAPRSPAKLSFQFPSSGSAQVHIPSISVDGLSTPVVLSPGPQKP
Kind of assay: custom PBM; custom protein-binding microarray; buffer, salt, pH and temperature not stated; high values mean tight binding. Particulars: dsDNA, one strand shown.
As for “CGGAAGTGTCGTAAACGTCGGATATCCGGTTGTTCTGTCTTGATTCGCTTGACGCTGCTG”, the binding signal was 12.5 log fluorescence intensity.

As to “GATTTATTTCTGCCCTTATTCGCACGTGCCATAACAGTCTTGATTCGCTTGACGCTGCTG”, the binding signal is 8.91 log fluorescence intensity.

As for “TACTGACTTATATATGCGAATGCACATGAATAGAACGTCTTGATTCGCTTGACGCTGCTG”, the binding signal was 8.92 log fluorescence intensity. On to “TACTGACTTATATATGCGAATGCACATGATTAGACCGTCTTGATTCGCTTGACGCTGCTG”, for which the binding signal was 9 log fluorescence intensity. In the case of “GGAATAAGGCCCAGGGTAACACCGGAAGTGGGCTTAGTCTTGATTCGCTTGACGCTGCTG” it was 10.9 log fluorescence intensity. For the sequence “TCCGGCTACCAGCTCCACCCACTTCATGCCTTGTAGGTCTTGATTCGCTTGACGCTGCTG”, the binding signal is 8.92 log fluorescence intensity. The result for “GGAAAAAGACCCAGGGTAACACCGGAAGTGGGCTTAGTCTTGATTCGCTTGACGCTGCTG” reads 11 log fluorescence intensity. In the case of “GGAAAAAGGCCCAGGGTAACCCCGGAAGTGGGCTTAGTCTTGATTCGCTTGACGCTGCTG” it was 10.5 log fluorescence intensity; in that of “CACAGTTTTTACAGTAATGTAGCACGCGTAACTCCTGTCTTGATTCGCTTGACGCTGCTG”, 8.91 log fluorescence intensity; in that of “GTGTATGGGATCCCATCCAACACACGTGTTAAAATGGTCTTGATTCGCTTGACGCTGCTG”, 9.12 log fluorescence intensity. The result for “GGAAAAAGGCCCAGGGTAACACCGGAAGCGGGCTTAGTCTTGATTCGCTTGACGCTGCTG” reads 10.5 log fluorescence intensity.

In the case of “GCTGCTGCGTTGCATACCCCACCGGATGTGACCCCGGTCTTGATTCGCTTGACGCTGCTG”, the binding signal was 10.1 log fluorescence intensity. In the case of “CGGAAGTGTCGTAAACGACGGATATCCGGTTCTTCTGTCTTGATTCGCTTGACGCTGCTG” it was 12.7 log fluorescence intensity; in that of “TGTCGGGTAAGGGAATGTACATCACGTGAATGAAAAGTCTTGATTCGCTTGACGCTGCTG”, 8.92 log fluorescence intensity; in that of “GTAAAAAGGCCCAGGGTAACACCGGAAGTGGGCTTAGTCTTGATTCGCTTGACGCTGCTG”, 10.9 log fluorescence intensity. For the sequence “CCGAAGTGTCGTAAACGTCGGATATCCGGTTCTTCTGTCTTGATTCGCTTGACGCTGCTG”, the binding signal was 12.6 log fluorescence intensity. In the case of “CGGAATTGTCGTAAACGTCGGATATCCGGTTCTTCTGTCTTGATTCGCTTGACGCTGCTG” it was 12.8 log fluorescence intensity; in that of “GGAAAAAGGCCCCGGGTAACACCGGAAGTGGGCTTAGTCTTGATTCGCTTGACGCTGCTG”, 12.6 log fluorescence intensity. In the case of “GGAAAAAGCCCCAGGGTAACACCGGAAGTGGGCTTAGTCTTGATTCGCTTGACGCTGCTG” it was 10.8 log fluorescence intensity; in that of “TACTGACTTATATATCCGAATGCACATGAATAGACCGTCTTGATTCGCTTGACGCTGCTG”, 9.23 log fluorescence intensity; in that of “TACTGACTTCTATATGCGAATGCACATGAATAGACCGTCTTGATTCGCTTGACGCTGCTG”, 8.96 log fluorescence intensity.

For the sequence “CGGAAGTGTGGTAAACGTCGGATATCCGGTTCTTCTGTCTTGATTCGCTTGACGCTGCTG”, the binding signal was 12 log fluorescence intensity. In the case of “GTGTCTAGGATCCCATCCAACACACGTGTTAAAATGGTCTTGATTCGCTTGACGCTGCTG” it was 8.94 log fluorescence intensity; in that of “CGGAAGTGTCGTAAACGTCGGATATCCGGTTATTCTGTCTTGATTCGCTTGACGCTGCTG”, 12.5 log fluorescence intensity.

Turning to “TACTGACTAATATATGCGAATGCACATGAATAGACCGTCTTGATTCGCTTGACGCTGCTG”, the binding signal was 8.92 log fluorescence intensity. In the case of “TGTCGGGTAAGGAAATGTAGATCACGTGAATGAAAAGTCTTGATTCGCTTGACGCTGCTG” it was 8.91 log fluorescence intensity; in that of “GGAAAAAGGCCCAGGGTAACACCGGAAGTGGCCTTAGTCTTGATTCGCTTGACGCTGCTG”, 10.9 log fluorescence intensity; in that of “TCCGGCTATCAGCTCCACCCACTTCAGGCCTTGTAGGTCTTGATTCGCTTGACGCTGCTG”, 9.1 log fluorescence intensity.

For “CAGCATAGTACTTCTTCCCTGAAGCAATTGATAACCGTCTTGATTCGCTTGACGCTGCTG”, the binding signal was 8.98 log fluorescence intensity.

On to “GTGTATAGGATCCCATCCAACACACGTGTTACAATGGTCTTGATTCGCTTGACGCTGCTG”, for which the binding signal was 9.02 log fluorescence intensity.

Regarding “CGGAAGTGTCGTCAACGTCGGATATCCGGTTCTTCTGTCTTGATTCGCTTGACGCTGCTG”, the binding signal is 12.6 log fluorescence intensity. In the case of “TGGCGGGTAAGGGAATGTAGATCACGTGAATGAAAAGTCTTGATTCGCTTGACGCTGCTG” it was 8.95 log fluorescence intensity; in that of “GTGTATAGGATCCCATCCAACACACGGGTTAAAATGGTCTTGATTCGCTTGACGCTGCTG”, 8.95 log fluorescence intensity; in that of “CAGCATAGGACTTCTTCCCTGAAGCAGTTGATAACCGTCTTGATTCGCTTGACGCTGCTG”, 8.98 log fluorescence intensity. With “CGGAAGTGTCGGAAACGTCGGATATCCGGTTCTTCTGTCTTGATTCGCTTGACGCTGCTG”, the binding signal is 13.5 log fluorescence intensity. For “CGGAAGTGTCGTAAACGTCGGATATCCGGGTCTTCTGTCTTGATTCGCTTGACGCTGCTG”, the binding signal was 11.9 log fluorescence intensity. The result for “GGAAAAAGGCCCAGGGCAACACCGGAAGTGGGCTTAGTCTTGATTCGCTTGACGCTGCTG” reads 10.9 log fluorescence intensity. The result for “TACTGATTTATATATGCGAATGCACATGAATAGACCGTCTTGATTCGCTTGACGCTGCTG” reads 8.91 log fluorescence intensity; that for “CGGAAGTGTAGTAAACGTCGGATATCCGGTTCTTCTGTCTTGATTCGCTTGACGCTGCTG”, 12.1 log fluorescence intensity; that for “CGGAAGTGTCGTAAACATCGGATATCCGGTTCTTCTGTCTTGATTCGCTTGACGCTGCTG”, 12.6 log fluorescence intensity.
